HEK293 tox: HEK 293 cell cytotoxicity; HEK 293 viability, ATP luminescence (CellTiter-Glo), 48-72 h; Potency, µM (series often up to 115 µM), without a hit: at the highest dose activity change, negative = cytotoxicity, most hits filed as inhibitors; hit rate 6.6% among 94,000; note: nearly all actives have a fitted effect of over 60% in size
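HEK 293 cells at 250 cells/well were exposed to compounds by pintool transfer for 48 or 72 hr at 37 degree Celsius, 5% CO2. Viability was read as ATP-coupled luminescence with CellTiter-Glo after 10 min at room temperature.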
GPT2 inhibitor: blocks human glutamate pyruvate transaminase 2. Potency, µM (doses to about 57.7 µM), for inactives: at the highest dose activity change, negative = inhibition, usual class: inhibitors. AID 1671188. hit rate 0.25% among 100,000. Q8TD30. Recombinant GPT2, coupled pyruvate oxidase/HRP Amplex Red fluorescence; note: nearly all actives have a fitted effect of over 60% in size
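GPT2 10ng/uL, a-KG 250uM, L-Ala 2mM, HEPES pH7.5 + 0.0001% Tween; 30 min RT. Then Amplex mix (PO/HRP/ThPP), 30 min RT dark, fluorescence. AOA 50uM used as positive control.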
FLuc inh: Photinus pyralis luciferase inhibition. Potency, µM (top dose mostly 115 µM), usual class: inhibitors. hit rate 2.5% among 76,000. P08659. purified P. pyralis luciferase, luminescence, biochemical; note: nearly all actives have a fitted effect of over 65% in size
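Inhibitors were tested against purified firefly luciferase in a biochemical, low-substrate format (both substrates at 10uM) and luminescence measured with a CCD imager.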
NIH3T3 tox: cytotoxic compounds in NIH 3T3 cells | hit rate 4.3% among 94,000 | AID 1345082 | Potency, µM (series often up to 96.7 µM), without a hit: at the highest dose activity change, negative = cytotoxicity, actives largely listed as inhibitors | NIH 3T3 viability, CellTiter-Glo ATP luminescence, 48-72 h; note: nearly all actives have a fitted effect of over 55% in size
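Luminescent ATP readout (CellTiter-Glo, 10 min RT) after 48 or 72 hr compound exposure of NIH 3T3 cells seeded at 400 cells/well in 1536-well format; quantitative HTS.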
NPR1 antag: antagonists of human natriuretic peptide receptor Npr1; hit rate 1.6% among 76,000; AID 1347048; P16066; Potency, µM (titrated, usually from 46.3 µM), inactives show at the top dose activity change, negative = inhibition, actives largely listed as inhibitors; HEK293 hNpr1 GloSensor cGMP, ANP-stimulated luminescence; calls by dose curve; note: nearly all actives have a fitted effect of over 60% in size
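HEK293 cells stably expressing human Npr1 and cGMP GloSensor pGS-40F, loaded 2 h with 2% GloSensor reagent, given compound 30 min at room temperature. Luminescence read before and 20 min after 0.1 nM hNppA.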
* hit, by the source's call; i = inactive; ? = inconclusive; / = no result shown; [ ] = another dose, or the depositor's remark. In the library only some 10% were active in any assay of this set; here they are far more common. Unless noted, calls come from the whole dose curve; as a rule, active = well fitted curve in the direction sought with a large enough effect; inconclusive = small, poorly fitted or top-dose-only effect, or another doubt; inactive = no such curve, though single readings can be large; an effect the other way counts as inactive or inconclusive. % is set by controls: 0 for no effect and ±100 for the full control effect; potency is the fitted concentration of half-maximal effect.

SMILES	HEK293 tox	GPT2 inhibitor	FLuc inh	NIH3T3 tox	NPR1 antag
COc1cccc(N2C(=O)OCC23CCN(CCCc2ccccc2)C3)c1 (centres undefined)	?	-11%[88.5 µM]	i	?	-3%[70.6 µM]
O=C(COc1ccccc1)N1CCC(n2cc(-c3nc(-c4ccccc4)no3)nn2)CC1	?	i	i	13µM*	0%
COc1ccc(C(=O)N[C@H]2C[C@@H](Cc3cc(COc4ccccc4)on3)C2(C)C)cc1	?	-10%[88.5 µM]	i	28µM*	?
Cc1ccccc1CN1Cc2nc(-c3cccc(C(N)=O)c3)ccc2OCC1=O	71µM*	i	i	?	-14%[70.6 µM]
COC(=O)CNC(=O)C1CCN(C(=O)c2ccc(-c3cccs3)cc2)CC1	-13%	/	/	-28%	/
COC(=O)[C@@H]1Cc2c([nH]c3ccccc23)[C@H]2C[C@@H](NCCNC(C)=O)C[C@@H](c3ccc(C(F)(F)F)cc3)N21	25µM*	?	i	20µM*	-9%
COc1cccc(C(=O)N2CCCC3(C2)NC(=O)N(Cc2ccc(C)cc2)C3=O)c1 (centres undefined)	-27%	-19%	i	-18%	-1%
CCn1cc(S(=O)(=O)N2CCC(F)(c3nc(-c4ccncc4)no3)CC2)cn1	45µM*	-4%	/	?	/
COc1ccc(CN2CCNc3cc(-c4ccnc(C)c4)ncc3C2)cc1	89µM*	4%[88.5 µM]	?	?	-3%[70.6 µM]
Cc1csc(NC(=O)[C@@H]2C[C@H](c3cccc(C(F)(F)F)c3)N(Cc3cnn(C)c3)C2)n1	?	-18%	i	28µM*	-13%
CC(C)c1ccc(CC(=O)N2CCCc3ncc(C(=O)NCCc4c[nH]c5ccccc45)cc32)cc1	25µM*	-25%	i	11µM*	-5%
Cc1nn2c(c1-c1ccccc1OCc1ccccc1)N(Cc1ccc(OCC(=O)O)cc1)CCC2	-14%	i	i	25µM*	0%
COc1ccc(-c2nc(C3CC(=O)N(Cc4ccccc4OC)C3)no2)c(C)c1 (centres undefined)	?	?	i	?	-2%
Cc1nc(-c2ccc(Cl)cc2)n(Cc2ccc(F)c(F)c2)c(=O)c1CCO	45µM*	i	i	?	-23%
O=C(CCc1nc2ccccc2s1)N1CCC(Cc2nc(C3CC3)n[nH]2)CC1	-28%	5%	i	-20%	0%
COC1CN(c2cccc(F)c2)C12CCN(C(=O)COc1ccccc1)CC2 (centres undefined)	89µM*	i	i	?	-1%
O=C(Cc1c[nH]c2ncc(-c3cccc(F)c3)cc12)NCc1cccnc1	71µM*	1%[88.5 µM]	i	?	?
Cc1ccc(CN2CCC(N(CCC(C)C)C3CCOCC3)CC2)o1	-25%	1%	i	-12%	-1%
Cc1cc(-c2cnc(Nc3ccc(F)cc3)c3c2CCO3)ccn1	?	i	i	?	-18%[70.6 µM]
Cn1cc(CN2C[C@@H]3C[C@H]2C(=O)N(CC2CC2)c2ccccc2O3)c2ccccc21	?	?	i	100µM*	-9%[70.6 µM]
CC(=O)NC1(C)CCCN(Cc2cc(-c3cccc(N(C)C)c3)cs2)C1 (centres undefined)	63µM*	i	71µM*	?	-1%[70.6 µM]
O=C(C1CC1)N1CCCC(CN2CCCC2)CC1 (centres undefined)	0%	i	i	3%	-2%
CCn1ccnc1CN1CCCC(CNC(=O)c2ccc(-c3ccccc3)cc2)C1 (centres undefined)	?	i	i	?	-7%
c1ccc(N[C@@H]2CCC3CC2[C@@H](Oc2ccccn2)CO3)cc1 (some centres undefined)	?	/	/	-15%	/
CC(C)CCN1CC(CN[S+](=O)([O-])c2ccccc2)C2(C1)CN(c1ccccc1)C2 (centres undefined)	?	?	i	45µM*	-17%[70.6 µM]
SMILES	HEK293 tox	GPT2 inhibitor	FLuc inh	NIH3T3 tox	NPR1 antag
CN(C(=O)c1cc(-c2cc(Cl)cc(Cl)c2)nc2c1cnn2C)c1ccccc1	40µM*	/	/	?	/
O=C(N[C@@H]1CN(Cc2cc(F)cc(F)c2)C[C@H]1CO)c1ccccc1	-81%	-2%	i	-64%	2%
O=C(Nc1cccc(C(F)(F)F)c1)N[C@H]1CO[C@H]2[C@@H]1OC[C@@H]2Nc1nccc(C2CCCC2)n1	?	i	i	79µM*	-6%
O=C(N[C@H]1CCN2C(=O)c3cc(-c4ccsc4)ccc3NC(=O)[C@H]12)c1cccc(F)c1	-12%	?	i	-19%	-10%
O=C(c1ccc(Cl)cc1)N1CCOCC2(CN(Cc3ccccc3)C2)C1	-69%[172 µM]	i	i	3.2µM*	3%[70.6 µM]
CCc1cc(CN(C)C(=O)c2oc3cc(OC)ccc3c2C)on1	?	1%	i	?	4%
COc1cc(CNC(=O)c2cc(-c3ccc(Cl)cc3Cl)nc3c2cnn3C)cc(OC)c1	45µM*	-19%	/	?	/
CNC(=O)[C@@H](c1ccccc1OC)N1CCC[C@H]1C(=O)N1CCN(C)CC1	i	i	i	i	1%
Cn1ccc2cc(-c3csc(CN4CC(C)(NC(=O)C5CC5)C4)n3)ccc21	?	0%[88.5 µM]	?	?	?
COc1ccccc1C(=O)N1CCC(N2C(=O)c3c(c(C)nn3-c3ccccc3)C2C)CC1 (centres undefined)	40µM*	/	/	?	/
O=C(NC1CC1)c1ccccc1OC1CN(Cc2cccc(C(F)(F)F)c2)C1	32µM*	2%	i	?	-24%
Cc1nn(C)c(C)c1CCC(=O)NC1CCc2nnc(C3CC3)n2CC1 (centres undefined)	-24%	2%	i	-25%	9%
COc1cccc(S(=O)(=O)N2C[C@@H](Oc3cccnc3)C[C@H]2C(=O)NC2CC2)c1	5%	i	i	i	8%
COCCCNC(=O)C1(C)CN(Cc2ccccc2)Cc2ccc(Nc3ccccc3)nc21 (centres undefined)	?	-7%	i	?	8%
CN(c1ccccc1)c1ccc2nnc(-c3cc(C(=O)N4CC(O)C4)ccn3)n2n1	?	-3%[88.5 µM]	i	100µM*	4%[70.6 µM]
CN(C)c1cc(N2CCCC(NC(=O)NCc3ccco3)C2)ncn1 (centres undefined)	-3%	-17%	i	-21%	-10%
O=C(c1n[nH]c2c1CCCC2)N1CCc2nc3cc[nH]n3c(=O)c2C1	-1%	i	i	?	7%
Cc1ccc(-c2cnc3n[nH]c(-c4ccccc4)c3n2)cc1	32µM*	1%[88.5 µM]	i	?	-14%[70.6 µM]
COC(=O)CNC(=O)C1CCCN(Cc2cccc(-c3ccc(F)cc3F)c2)C1 (centres undefined)	-28%	-6%	/	?	/

Assay outcomes from PubChem.
